Laboratory results reported in publication PMC5540273 (PLoS ONE, 2017).

Columns and labels:
Details in all cases: concentration: 1 μM, replicates: in singlicate; n = 1
ERK4 = tested on: T1, ERK4
T1 construct: gene MAPK4

ERK5 = tested on: T2, ERK5
T2 construct: gene MAPK7

ERK8 = tested on: T3, ERK8
T3 construct: gene MAPK15

ERN1 = tested on: ERN1
FAK = tested on: T4, FAK
T4 construct: gene PTK2

FER = tested on: FER
FES = tested on: FES
FGFR1 = tested on: FGFR1
FGFR2 = tested on: FGFR2
FGFR3 = tested on: FGFR3
FGFR4 = tested on: FGFR4
FGR = tested on: FGR
FLT1 = tested on: FLT1
FLT3-autoinhibited = tested on: FLT3-autoinhibited
FLT3 = tested on: FLT3
FLT4 = tested on: FLT4
FRK = tested on: FRK
FYN = tested on: FYN
GAK = tested on: GAK
GCN2(Kin.Dom.2,S808G) = tested on: T5, GCN2(Kin.Dom.2,S808G)
T5 construct: gene EIF2AK4
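Further: KINOMEscan kinase panel screen.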

SMILES | %Inh (ERK4) | %Inh (ERK5) | %Inh (ERK8) | %Inh (ERN1) | %Inh (FAK) | %Inh (FER) | %Inh (FES) | %Inh (FGFR1) | %Inh (FGFR2) | %Inh (FGFR3) | %Inh (FGFR4) | %Inh (FGR) | %Inh (FLT1) | %Inh (FLT3-autoinhibited) | %Inh (FLT3) | %Inh (FLT4) | %Inh (FRK) | %Inh (FYN) | %Inh (GAK) | %Inh (GCN2(Kin.Dom.2,S808G))
Nc1nc(-c2ccc3c(N)n[nH]c3c2)cc(N2CCCCC2)n1 [GSK2228768] | 2% | 0% | 0% | 7% | 0% | 10% | 0% | 0% | 0% | 0% | 0% | 12% | 24% | 0% | 0% | 1% | 0% | 18% | 0% | 0%
O=c1cc(N2CCOCC2)nc2n(Cc3cccc(Cl)c3)ccn12 [GSK2296823] | 7% | 0% | 38% | 0% | 0% | 3% | 0% | 0% | 14% | 24% | 5% | 15% | 19% | 14% | 0% | 1% | 7% | 0% | 2% | 0%
Clc1ccc(-c2cc(-c3c[nH]nc3-c3ccccn3)ccn2)cc1 [GW681251] | 6% | 0% | 0% | 0% | 0% | 9% | 0% | 0% | 0% | 1% | 13% | 11% | 20% | 0% | 0% | 0% | 0% | 10% | 74% | 7%
COC(=O)c1cccc(NC(=O)NCCNc2ccnc(Nc3ccc(F)cc3)n2)c1 [GSK1379883] | 4% | 0% | 0% | 21% | 0% | 19% | 7% | 0% | 43% | 15% | 0% | 9% | 28% | 0% | 0% | 17% | 1% | 0% | 0% | 6%
Cl.O=S(=O)(c1cccc(F)c1)c1ccc(Nc2ncnc3cc(Br)sc23)cc1Cl [GSK306886] | 44% | 4% | 0% | 11% | 0% | 14% | 13% | 0% | 0% | 16% | 30% | 24% | 20% | 0% | 0% | 98.1% | 0% | 41% | 3% | 0%
